Assay outcomes from PubChem.
LMP1 NFkB inh = reduces LMP1-driven NF-kappaB luciferase signal; LMP1-induced NF-kappaB luciferase reporter cells, luminescence; inhibition, % at 12.5 µM; hit rate 0.69% among 350,000; AID 504558; in the data active = inhibition above about 41%;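 also: 0% = neutral control wells and 100% = reference inhibitor control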
TWEAK Fn14 block = blocks TWEAK-Fn14 interaction in a reporter cell assay. TWEAK-stimulated Fn14 reporter cells, luciferase luminescence, 8 h. inhibition, % at 10 µM. hit rate 2% among 360,000. AID 1159606; in the data active = inhibition above about 50%
HSF1 activator = increases HSF-1 driven luciferase reporter signal. NIH3T3-HGL HSF-1 luciferase reporter, MG132, 8 h; 100% = twice DMSO control signal. activation, % at 9 µM. hit rate 1.7% among 300,000;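 active = mean replicate activation of at least 50% with a set share of replicates each reaching 50%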;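 also: 0% = median of the neutral control wells and 100% = twice that signal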
LGR2 inh = inhibitors of bursicon-induced Drosophila LGR2 receptor cAMP signaling; AID 720647; HEK293 LGR2, CRE-luciferase, bursicon-stimulated, 4 h; hit rate 0.35% among 380,000; inhibition, % at 9.99 µM;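 active = drop in luminescence signal, shown as inhibition above about 50% in the replicate tests, limit read from the data, passing the limit was not always enough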;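 also: agonist challenge used bursicon conditioned medium at about half maximal strength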
HSF1 inh = HSF1 inhibition; NIH3T3-HGL HSE-luciferase, MG132-induced, luminescence 8 h; active compounds read low; activity change, negative = inhibition, % at 7.5 µM (by protocol); hit rate 0.77% among 300,000; AID 2098;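 active = more than half of replicate wells show activity change below -50%, luminescence cut by over half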;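 also: luciferase reports HSF-1 transcriptional activity via heat shock element; 0% = median of DMSO wells and -100% = zero luminescence signal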
TROY signal inh = blocks TROY-dependent signaling in reporter cells; Q293 LMP1-TROYcd NF-kB luciferase reporter, 4 h; inhibition, % at 10 µM; hit rate 0.98% among 360,000; AID 1347056;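 active = compounds whose plate-normalised and pattern-corrected inhibition of the luciferase reporter signal at the single screening dose is 50% or more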
Starred values were filed as active, the others as inactive. Only some compounds are listed: those with a hit (about 3.6% of all), similar ones and a draw of the others.

What do the screens show for `CO[C@@H]1CN(C)C(=O)c2ccc(NC(=O)C3CC3)cc2OC[C@H](C)N(C(=O)CN(C)C)C[C@H]1C`?
LGR2 inh: 20

What do the screens show for `O=C(Nc1ccc2ccccc2c1)c1cccc(F)c1`?
LMP1 NFkB inh: -59; TWEAK Fn14 block: 6; HSF1 activator: 79*; LGR2 inh: -55; HSF1 inh: 39; TROY signal inh: -13

What do the screens show for `Brc1ccc(-n2cnc(-c3ccccc3)c2)cc1`?
LMP1 NFkB inh: -21; TWEAK Fn14 block: 14; HSF1 activator: 78*; LGR2 inh: -117; HSF1 inh: 46; TROY signal inh: -33

What do the screens show for `Cc1cc(C(=O)Nc2cccc3c2O[C@@H](CN(C)C)[C@H](C)CN([C@H](C)CO)C3=O)n(C)n1`?
LGR2 inh: 0

Results for CCCCC[C@H](O)/C=C/[C@H]1[C@H](O)CC(=O)[C@@H]1CCCCCCC(=O)O ?
HSF1 activator: -11; HSF1 inh: 4

How did COc1ccc2c3c([nH]c2c1)[C@H](CO)N(C(=O)Nc1ccc(F)cc1)CC31CCN(S(=O)(=O)c2cccc(C)c2)CC1 do in these assays?
LGR2 inh: 24

Results for Cc1ccc(S(=O)(=O)N(C)C[C@H]2Oc3c(cccc3N(C)C)C(=O)N([C@H](C)CO)C[C@@H]2C)cc1 ?
LGR2 inh: -11

How did CC(C)OCCCn1c(SCC(=O)N2CCc3ccccc32)nc2ccccc2c1=O do in these assays?
LMP1 NFkB inh: 7; TWEAK Fn14 block: 91*; HSF1 activator: -5; HSF1 inh: 4; TROY signal inh: 24

Results for CC(C)NC(=O)Nc1ccc2c(c1)C(=O)N([C@H](C)CO)C[C@H](C)[C@H](CN(C)C)OCCCC[C@H](C)O2 ?
LGR2 inh: 8

How did CCn1cc(C(=O)NC(C)C23CC4CC(CC(C4)C2)C3)cn1 (stereo unspecified) do in these assays?
LMP1 NFkB inh: 3; TWEAK Fn14 block: -8; HSF1 activator: 7; LGR2 inh: -3; HSF1 inh: 0; TROY signal inh: 3

How did CCOc1ccc2nc(NC(=O)c3ccoc3C)sc2c1 do in these assays?
LMP1 NFkB inh: 5; TWEAK Fn14 block: 63*; HSF1 activator: 0; HSF1 inh: -7; TROY signal inh: 32

Results for CNc1ccccc1C(C)(C)c1cc(-c2ccc(F)cc2)no1 ?
LMP1 NFkB inh: 20; TWEAK Fn14 block: 54*; HSF1 activator: -5; LGR2 inh: 11; HSF1 inh: 0; TROY signal inh: 31

What do the screens show for `COc1ccc(OC)c2sc(N(CCCN(C)C)C(=O)CCS(=O)(=O)c3ccccc3)nc12`?
LMP1 NFkB inh: 19; TWEAK Fn14 block: 53*; HSF1 activator: 5; LGR2 inh: 25; HSF1 inh: 3; TROY signal inh: 24

How did Cc1c(-c2nc(-c3ccc(C(C)(C)C)cc3)no2)n(C)oc1=O do in these assays?
LMP1 NFkB inh: 6; TWEAK Fn14 block: -39; HSF1 activator: -78; LGR2 inh: -8; HSF1 inh: -74*; TROY signal inh: -63

Results for C[C@@H]1CN([C@@H](C)CO)C(=O)Cc2cc(NC(=O)C3CCCCC3)ccc2O[C@H]1CN(C)C(=O)NC1CCCCC1 ?
LGR2 inh: -18

Results for Cn1cnc(S(=O)(=O)N2CCCCN3[C@@H](CO)[C@@H](c4ccc(-c5ccccc5F)cc4)[C@@H]3C2)c1 ?
LGR2 inh: 1

How did COc1ccc(C(C)=O)cc1CSc1nnc(Nc2ccc(C)cc2)s1 do in these assays?
LMP1 NFkB inh: 8; TWEAK Fn14 block: 63*; HSF1 activator: -18; HSF1 inh: 0; TROY signal inh: 29

Results for COCCn1c(C)cc(C(=O)CSc2nc3ccccc3s2)c1C ?
LMP1 NFkB inh: 10; TWEAK Fn14 block: 51*; LGR2 inh: 61*; TROY signal inh: 60*

How did CCOc1ccc(/C=N/N2C(=O)C(CC(=O)Nc3ccc(F)cc3F)SC2=NC)cc1OC (stereo unspecified) do in these assays?
LMP1 NFkB inh: 12; TWEAK Fn14 block: -2; HSF1 activator: 60*; LGR2 inh: -3; HSF1 inh: 22; TROY signal inh: 7

What do the screens show for `CO[C@@H](CN(C)C(=O)C1CC1)[C@@H](C)CN(C(=O)Nc1ccc(C(F)(F)F)cc1)[C@H](C)CO`?
LGR2 inh: 6

Results for O=c1c(C=NCc2cccnc2)c(C(F)(F)F)[nH]n1-c1nc2ccccc2s1 ?
LMP1 NFkB inh: 15; TWEAK Fn14 block: 77*; HSF1 activator: 30; LGR2 inh: 58*; HSF1 inh: 2; TROY signal inh: 48

What do the screens show for `Cc1ccc(-c2cnc3c(c2)C(=O)N([C@H](C)CO)C[C@H](C)[C@@H](CN(C)C(=O)c2cccnc2)O3)cc1`?
LGR2 inh: 0

What do the screens show for `Cc1c(-c2ccc(Br)cc2)nc2ccccn12`?
LMP1 NFkB inh: -38; TWEAK Fn14 block: -4; HSF1 activator: 51*; LGR2 inh: -27; HSF1 inh: 26; TROY signal inh: -54

What do the screens show for `C[C@H]1CN([C@@H](C)CO)C(=O)c2cccc(NC(=O)c3ccncc3)c2O[C@@H]1CN(C)S(=O)(=O)c1ccc(F)cc1`?
LGR2 inh: 15

Results for COc1cccc(CNCc2cccc(OC)c2O)c1O ?
LMP1 NFkB inh: 5; TWEAK Fn14 block: 20; LGR2 inh: 16; TROY signal inh: -7

Results for Cc1ccc(S(=O)(=O)N(C)C[C@H]2OCCCC[C@@H](C)Oc3ccc(NS(=O)(=O)c4c(C)noc4C)cc3C(=O)N([C@@H](C)CO)C[C@H]2C)cc1 ?
LGR2 inh: 11

Results for Oc1c(CN2CCN(c3ccccn3)CC2)cc(Cl)c2cccnc12 ?
LMP1 NFkB inh: 40; TWEAK Fn14 block: 107*; HSF1 activator: -20; HSF1 inh: -6; TROY signal inh: -17

Results for COc1ccc(CN(CC2CCC(C(=O)O)CC2)C(=S)Nc2ccc(C)c(Cl)c2)cc1 (stereo unspecified) ?
LMP1 NFkB inh: 6; TWEAK Fn14 block: -14; HSF1 activator: -14; LGR2 inh: -2; HSF1 inh: -17; TROY signal inh: -18

Results for Cc1cc(C(=O)Nc2ccccc2)c2ccccc2n1 ?
LMP1 NFkB inh: -1; TWEAK Fn14 block: 17; HSF1 activator: 1; LGR2 inh: -2; HSF1 inh: -4; TROY signal inh: -7

Results for O=C(C[C@@H]1C=C[C@@H](NS(=O)(=O)c2ccc(F)cc2)[C@@H](CO)O1)NC1CCC1 ?
LGR2 inh: 10
